MITF inh = human MITF inhibition, primary screen; inhibition, % at 2.6 µM; 650,000 tested, 0.91% active; AID 1259374; AlphaScreen MITF homodimerization, bead proximity signal; O75030; in the data active means inhibition above about 50%
FBW7 act = human FBW7 E3 ligase activation, primary screen; normalized activity (activation), % at 26.1 µM; 650,000 tested, 0.13% active; AlphaScreen FBW7–phospho-cyclin E peptide binding, activator screen; in the data active means normalized activity above about 1.9%;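 further: purified mutant Fbw7 with reduced substrate affinity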
GPR151 activ = human GPR151 activation. PathHunter beta-arrestin GPR151 cells, luminescence. activation, % at 11.2 µM. 650,000 tested, 1% active. AID 1508602; in the data active means activation above about 4.9%
TEAD-YAP block = TEAD-YAP interaction inhibition; HEK-TIYL cells, TEAD-Gal4/YAP UAS-luciferase luminescence; inhibition, % at 9.12 µM; 640,000 tested, 1.4% active; AID 1259422; in the data active means inhibition above about 32%
A number is an active result; i = inactive. Rows were chosen to be rich in hits. Some 3.5% of all compounds tested hit in one or more screens of this group.

SMILES | MITF inh | FBW7 act | GPR151 activ | TEAD-YAP block
Oc1ccc(C2=Nn3c(nnc3-c3cccc(F)c3)SC2)cc1O | i | i | i | 60.5
COC(=O)C(C(C)c1c[nH]c2ccccc12)[N+](=O)[O-] (centres undefined) | i | i | i | i
NC(=O)c1ccsc1NC(=O)/C=C/c1cccs1 | i | i | i | 64.1
C/C(=N\N=C1\NC(=O)C(CC(=O)Nc2ccccc2C)S1)C(C)(C)C (centres undefined) | i | i | i | i
O=C(N/N=C/c1ccccc1)C1COc2ccccc2O1 (centres undefined) | i | i | i | 37
N#C/C(=C(/O)COC(=O)c1ccccc1I)c1nc2ccccc2[nH]1 | i | i | i | i
CC1CC(C)CN(c2nc3ccccc3cc2C=O)C1 (centres undefined) | i | i | i | i
CCN1/C(=C/c2ccc3ccccc3[n+]2CC)Sc2ccc(C)cc21 | i | i | i | 79
Cc1ccc(NC(=O)c2ccc3c(c2)C(=O)N(c2ccc([N+](=O)[O-])cc2)C3=O)cc1 | i | i | i | i
CN(C)c1ccc(/C=N/Nc2nc3ccccc3o2)cc1 | i | i | i | 55
O=C(NCCNC(=O)c1ccccc1Br)c1ccccc1Br | i | i | i | i
CCOc1ccc2nc(NC(=O)CCCC(=O)O)sc2c1 | i | i | i | i
O=C(Nc1ccnc2ccccc12)c1ccc(Br)cc1 | i | i | i | 60
CC1CCc2c(sc(NC(=O)c3cccs3)c2C(=O)N2CCOCC2)C1 (centres undefined) | i | i | i | i
